Assay outcomes deposited in PubChem by National Center for Advancing Translational Sciences (NCATS).
In the library only some 12% were active in any assay of this set; here they are far more common.
G9a inh: blocks human histone lysine methyltransferase G9a | AID 504332 | 350,000 compounds, 8.8% hits | Q96KQ7 | Potency, µM (titrated, usually from 102 µM), for inactives: at the highest dose activity, negative = inhibition, most hits filed as inhibitors | G9a H3K9 monomethylation, AlphaScreen, 2 h; also: potency is read from the fitted curve at half-maximal effect; % is scaled to controls: 0 for no effect and ±100 for the full control effect; nearly all actives have a fitted effect of over 75% in size
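Methyltransferase reactions run at room temperature for 2 h (20 nM enzyme, 500 nM biotin-H3K9 peptide, 20 uM SAM) after a 15 min compound preincubation; product detected by AlphaScreen beads and anti-H3K9me1 antibody.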
JMJD2A Tudor: blocks the human JMJD2A Tudor domain | O75164 | AlphaScreen JMJD2A-Tudor / H3K4me3 peptide binding | Potency, µM (series often up to 114 µM), inactives show at the top dose activity change, negative = inhibition, actives largely listed as inhibitors | 390,000 compounds, 4.4% hits; also: potency is read from the fitted curve at half-maximal effect; % is scaled to controls: 0 for no effect and ±100 for the full control effect; nearly all actives have a fitted effect of over 50% in size
BAZ2B block: blocks human BAZ2B. Q9UIF8. 360,000 compounds, 4.4% hits. AlphaScreen BAZ2B-H3K14Ac peptide displacement. Potency, µM (doses to about 114 µM), inactives show at the highest dose activity change, negative = inhibition, usual class: inhibitors. AID 504333; also: potency is read from the fitted curve at half-maximal effect; % is scaled to controls: 0 for no effect and ±100 for the full control effect; nearly all actives have a fitted effect of over 60% in size
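BAZ2B (50 nM) with biotin-H3(5-23)K14Ac peptide (50 nM) in PBS pH 7.4, 0.01% Tween-20, preformed 30 min, then compound 30 min at room temperature; top concentration 110uM. AlphaScreen streptavidin donor/nickel chelate acceptor beads (10 ug/mL final), 20 min dark, signal read.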
PI5P4K alpha inh: blocks human PI5P4K alpha kinase activity; P48426; PI5P4Kalpha enzyme, ADP-Glo luminescence, 60 min; active compounds read low; max response, %; 330,000 compounds, 1.2% hits; AID 652105; active = max response of -50% or lower; inconclusive = between -30% and -50%; inactive = -30% or higher; also: value at the top dose of about 77 µM; % is scaled to controls: 0 for no effect and ±100 for the full control effect
Target sequence (P48426 whole entry, looked up): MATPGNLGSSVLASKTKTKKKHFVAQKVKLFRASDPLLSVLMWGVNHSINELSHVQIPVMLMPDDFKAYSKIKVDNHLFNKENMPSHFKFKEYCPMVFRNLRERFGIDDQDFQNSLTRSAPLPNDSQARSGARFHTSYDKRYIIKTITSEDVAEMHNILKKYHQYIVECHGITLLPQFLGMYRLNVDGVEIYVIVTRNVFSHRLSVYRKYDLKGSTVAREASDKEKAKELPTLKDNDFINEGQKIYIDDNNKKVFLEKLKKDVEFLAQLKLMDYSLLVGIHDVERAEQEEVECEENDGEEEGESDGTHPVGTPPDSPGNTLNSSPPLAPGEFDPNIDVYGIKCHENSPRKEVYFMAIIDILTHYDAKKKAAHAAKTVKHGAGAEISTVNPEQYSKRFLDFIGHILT
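ADP-Glo luminescence end-point read after a 60 min room-temperature kinase reaction of PI5P4Kalpha plus substrate, initiated with ATP at 5 microM final. Buffer: 0.038 M HEPES pH 7.4, EGTA, 0.1% CHAPS, 5% DMSO.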
HP1b binding inh: inhibitors of HP1-beta chromodomain binding to methylated histone tails; P83916; AlphaScreen HP1-beta / biotin-H3K9me3 peptide binding; Potency, µM (series often up to 114 µM), for the others: at the highest dose activity change, negative = inhibition, usual class: inhibitors; 390,000 compounds, 0.56% hits; AID 540317; also: potency is read from the fitted curve at half-maximal effect; nearly all actives have a fitted effect of over 70% in size
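Compound inhibition of the preformed complex between 50 nM HP1-beta and 50 nM biotinylated H3K9me3 peptide was read by AlphaScreen. Buffer was PBS pH 7.4 with 0.01% Tween-20. Incubations ran 30 min at room temperature, with 10 ug/mL donor/acceptor beads.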
PLK1 PBD block: PLK1 (human) polo-box domain binding inhibition | Potency, µM, for inactives: max response, negative = inhibition, hits mostly inhibitors | Plk1 PBD binding of FITC phosphopeptide, fluorescence polarization | P53350 | 360,000 compounds, 2.8% hits | AID 720504; also: potency is read from the fitted curve at half-maximal effect; series mostly up to about 57 µM; % is scaled to controls: 0 for no effect and ±100 for the full control effect; nearly all actives have a fitted effect of over 65% in size
An asterisk follows results filed as active; ? = inconclusive; nt = no result given; [ ] = another dose, or the depositor's remark. Unless noted, calls follow the shape of the dose curve; as a rule, active = well fitted curve in the direction sought with a large enough effect; inconclusive = small, poorly fitted or top-dose-only effect, or another doubt; inactive = no such curve, though single readings can be large; an effect the other way counts as inactive or inconclusive.

SMILES	G9a inh	JMJD2A Tudor	BAZ2B block	PI5P4K alpha inh	HP1b binding inh	PLK1 PBD block
COc1ccc(Oc2nc3c(c(=O)n(C)c(=O)n3C)n2Cc2ccc(Cl)cc2Cl)cc1	-27%[59 µM]	-30%	-20%	nt	29%	nt
CCC(=O)N/N=C/c1ccc(-c2ccc([N+](=O)[O-])cc2)o1	nt	-6%	-4%	-9	0%	-1%
O=S(=O)(c1ccc(OCc2nc3ccccc3s2)c(Cl)c1)N1CCOCC1	50µM*	3%[11.4 µM]	32%	0	54%	-13%
CCCN1CCC(N2CCN(c3ccc([N+](=O)[O-])cc3)CC2)CC1	nt	20µM*	45µM*	2	?	-7%
O=C(OC[C@H]1O[C@@H](OC(=O)c2cc(O)c(O)c(OC(=O)c3cc(O)c(O)c(O)c3)c2)[C@H](OC(=O)c2cc(O)c(O)c(OC(=O)c3cc(O)c(O)c(O)c3)c2)[C@@H](OC(=O)c2cc(O)c(O)c(OC(=O)c3cc(O)c(O)c(O)c3)c2)[C@@H]1OC(=O)c1cc(O)c(O)c(OC(=O)c2cc(O)c(O)c(O)c2)c1)c1cc(O)c(O)c(OC(=O)c2cc(O)c(O)c(O)c2)c1	1.4µM*	nt	0.79µM*	nt	nt	nt
COc1ccccc1OC(C)C(=O)Nc1ccc2c(c1)n(C)c(=O)n2C (configuration not stated)	-8%	2%	?	-2	42%	7%
O=C(O)c1ccc(-n2c(-c3cc(-c4ccco4)[nH]n3)n[nH]c2=S)cc1	4%[0.501 µM]	20µM*	45µM*	?	12%	0%
COc1cc(/C=N/NS(=O)(=O)c2ccc(C)c([N+](=O)[O-])c2)cc([N+](=O)[O-])c1O	40µM*	-24%	50µM*	?	-6%	-5%
CS(=O)(=O)N1CCN(c2ccccc2NC(=O)C(c2ccccc2)c2ccccc2)CC1	-8%[59 µM]	-8%	7%	nt	18%	-7%
O=C1NC(c2ccccn2)Nc2sc3c(c21)CCC3 (configuration not stated)	22µM*	?	?	-11	11%	-25%
CC1CC(=O)Nc2ccccc2N1C(=O)CSc1ncnc2sccc12 (configuration not stated)	13%[59 µM]	-15%	10%	-3	18%	-3%
CCn1c(SCC(=O)NC2=NCCS2)nnc1C(C)NC(=O)c1ccc(Cl)cc1 (configuration not stated)	-23%	-18%	-5%	-12	17%	-10%
COc1cc(/C=N/NS(=O)(=O)c2ccc(C(C)(C)C)cc2)cc([N+](=O)[O-])c1O	18µM*	56µM*	?	-19	?	?
CS(=O)(=O)N(Cc1ccc(Cl)cc1)c1ccc(C(=O)N2CCN(c3ccccc3)CC2)cc1	7.9µM*	89µM*	?	-5	-5%	-1%
CC(NC(=O)C1CCN(S(=O)(=O)c2ccc(F)cc2)CC1)c1ccccc1 (configuration not stated)	4%[59 µM]	-8%	1%	nt	12%	nt
COc1cnc(-c2ccccn2)nc1Oc1ccc(F)cc1F	5%	-32%	40µM*	5	44%	0%
O=C(CSc1nc2ccccc2n1Cc1ccc(F)cc1)N1CCN(c2ccc(F)cc2)CC1	-2%[59 µM]	-6%	-8%	nt	4%	nt
COc1ccccc1NC(=O)C1=C(C)Nc2ncnn2C1c1ccccn1 (configuration not stated)	12%[59 µM]	7%	0%	nt	44%	nt
COc1ccc(/C=C2\SC(=S)N(NS(=O)(=O)c3ccccc3)C2=O)c(OC)c1	?	-26%	-21%	-58*	6%	?
Cc1ccc2c(=O)cc(C(=O)Nc3cccc(Cl)c3C)oc2c1C	4%[59 µM]	-10%	-1%	nt	52%	nt
CCCC1NC(=O)c2cc3ccccc3cc2-n2c1nc1cc(Cl)ccc1c2=O (configuration not stated)	nt	nt	nt	1	nt	-3%
O=S(=O)(NCCCCCNS(=O)(=O)c1ccccc1)c1ccccc1	?	-13%[11.4 µM]	13%	-13	-5%	30µM*
O=C(CN1C(=O)C(=O)N(CCC2=CCCCC2)C1=O)Nc1ccc(F)cc1F	nt	-6%	nt	7	4%	5%
COC(=O)c1c(-c2cccs2)csc1NC(=O)COc1ccc(C(C)(C)C)cc1	4µM*	-8%	-15%	nt	-17%	nt
CCN(CC)CCNC(=O)CSc1nc2nc(C)c(Cc3ccccc3)c(C)n2n1	-1%[59 µM]	-2%	0%	nt	32%	nt
CCCNC(=O)c1ccc(N2CCC3(CC2)CC(c2ccccc2)=NO3)c(NC(=O)Cc2ccc(F)cc2)c1	50µM*	-32%	?	1	28%	1%
